The list is a sample of the results.
aSyn 5UTR act: Activators via SNCA 5'UTR binding, MLPCN; hit rate 7.1% among 300,000; alpha-synuclein 5'UTR reporter, activators screen; activity score, % (tested at 7.5 µM), hits read low; AID 1814, 2009; in the data active means activity score below about -60%
* marks the source's active call; other numbers are inactive results.

SMILES	aSyn 5UTR act
O=C(COc1ccc(Cl)cc1Cl)NCc1ccco1	-64.1*
COc1ccc2c(c1)CCC1C2=NN(/C(C)=C/C(C)=O)C1c1cccc(F)c1 (stereo not given)	-66.4*
Cc1cccc(C)c1Nc1nnc(SCc2nc3ccccc3s2)s1	-85.4*
COc1ccc(C)cc1NS(=O)(=O)c1ccc(NC(=O)CN(c2cc([N+](=O)[O-])ccc2C)S(C)(=O)=O)cc1	114.3
S=C(N/N=C1\CCc2ccccc21)NC1CCCCC1	-105.9*
O=C(CSc1nnc(-c2ccc(Br)cc2)o1)Nc1cccc(C(=O)O)c1	97.9
C=CCn1c(O)c(C=Nc2ccccc2)sc1=S	-106.8*
O=S(=O)(Nc1cccc(-c2ccc(N3CCCCCC3)nn2)c1)c1cccc(F)c1	-107.9*
O=C(N/N=C\c1cc(Br)ccc1O)c1ccc(S(=O)(=O)N2CCCCC2)cc1	109.7
O=C(/C=C/c1cccs1)NCc1ccccc1	-109.5*
N#C/C(=C\c1c(Cl)cccc1Cl)c1nc2ccccc2[nH]1	-63.7*
Cc1nc(-c2ccc([N+](=O)[O-])cc2)nc2[nH]ccc(=O)c12	-202.0*
O=C(c1ccc(-c2nnc(-c3ccccc3)o2)cc1)N1CCCCCC1	-67.7*
Cc1ccc(N=Cc2cc(C)n(C3CCCC3)c2C)cc1	-155.0*
O=c1[nH]c(-c2ccccn2)cc2ccccc12	-117.7*
O=C(Cc1csc(Nc2nc(=S)[nH]c3ccccc23)n1)NCCCN1CCN(c2ccccc2F)CC1	91.5
CC(C)c1cc(C(=O)Nc2cccnc2)no1	-84.8*
O=C(CSc1nnc(-c2ccco2)o1)N1CCCCC1	-95.0*
CSc1cccc(NC(=O)N2CCCC(CNS(=O)(=O)Cc3ccccc3)C2)c1 (stereo not given)	-98.4*
CCc1nc2oc3cc(OC)ccc3c(=O)c2c(=O)n1-c1ccccc1	-124.4*
Cc1cc2ccc3ccccc3c2cc1CN(C)C	-75.9*
O=C(CSCc1cccc(F)c1)N1CCN(c2ccccc2)CC1	-199.4*
COc1ccc(-n2ncc3c(NCc4cccs4)ncnc32)cc1	-170.7*
O=C(CCCN1C(=O)/C(=C/c2ccccc2Cl)SC1=S)NNC(=O)c1ccc(Cl)cc1	64.7
Fc1ccc(Cc2nnc(-c3cccs3)o2)cc1	-114.1*
SMILES	aSyn 5UTR act
CNc1nnc(-c2ccc(OC)cc2)s1	-75.3*
O=C(NNC1=Nc2ccccc2SC1)c1ccc(Cl)cc1	96.2
Cc1nc(-c2ccccc2)sc1C(=O)NN	-102.2*
COc1ccc(CNc2ccc([N+](=O)[O-])cn2)cc1	-137.2*
Cn1ccnc1Sc1ccc(/C=N/NC(=O)c2ccccc2O)cc1[N+](=O)[O-]	-61.8*
O=C(Oc1c(CN2CCOCC2)cc(Cl)c2cccnc12)c1cccs1	107.7
O=C1/C(=C/c2ccc(F)cc2)CCC1C1CCCC1 (stereo not given)	-132.9*
CCC(=O)Nc1cccc(C(=O)/C=C/c2ccccc2)c1	-207.6*
CCC1C(=O)n2nc(-c3ccccc3)cc2N=C1C (stereo not given)	-143.4*
CN1C(c2ccc(F)cc2)=CS/C1=C(/C#N)c1nnc(N2CCOCC2)n1-c1ccccc1	-73.7*
Fc1cccc(NC(=S)NCCc2ccccc2)c1	-71.1*
COc1ccc(N/C(C)=C/C(=O)c2ccccc2)cc1	-150.9*
COc1ccc(-c2ccc(C(=O)C3CC3)cc2)cc1	-107.3*
O=C(Nc1nc(-c2nc3ccccc3s2)cs1)c1ccc(S(=O)(=O)N2CCOCC2)cc1	-75.2*
O=C(CCC1CCCC1)Nc1ccc(Br)cn1	-196.6*
Cc1ccc(/C=C/C2=NN(C)C(=O)CC2)cc1	-104.3*
O=C(CNS(=O)(=O)c1cccs1)Nc1ccc2c(c1)OCCO2	-90.8*
O=C(CCc1ccccc1)Nc1ccccc1F	-135.3*
COc1ccc(NC(=O)c2ccccc2C)cc1	-131.9*
CCn1ncc(Br)c1C(=O)Nc1ccc(C(C)C)cc1	-79.0*
O=C(Cn1nnc2ccccc21)c1ccc(Br)cc1	-82.2*
O=C(Cc1ccccc1)Nc1nnc(-c2cccs2)s1	-142.4*
O=C1C(c2ccccc2)=[N+]([O-])c2ccccc21	-94.3*
CCNC(=S)N/N=C/c1cc(C)n(-c2ccc(Cl)cc2)c1C	-124.7*
Cc1ccc(-n2nnc3ccccc3c2=O)cc1C	-149.7*
SMILES	aSyn 5UTR act
CCN(CC)C(=O)c1ccc2nc3ccccc3nc2c1	50.2
CCOc1ccc2nc(NC(=O)CSc3ccccc3)sc2c1	-68.9*
Cc1c(OCC(F)(F)F)ccnc1CS(=O)c1nc2ccccc2[nH]1 (stereo not given)	-99.5*
O=C(Nc1ccc(-c2cnco2)cc1)c1ccc(F)cc1F	-145.9*
O=C(Nc1ccc(Cl)c(Cl)c1)c1ccc(Cl)c(Cl)c1	-101.7*
Cc1ccc(C(=O)Nc2ccc(N3CCOCC3)cc2)cc1	-95.4*
O=C(O)c1ccc(N=NN2CCCCC2)cc1	-85.2*
Cc1ccc(-c2nnc(NC3CCCC3)s2)cc1	-142.8*
c1ccc(-c2nc3ccccc3o2)nc1	-70.0*
CN(C(=O)COC(=O)c1c2c(nc3ccccc13)/C(=C/c1cccc([N+](=O)[O-])c1)CCC2)C1CCS(=O)(=O)C1 (stereo not given)	72.0
CCc1ccc(-c2cc(C(=O)Nc3c(C)n(C)n(-c4ccccc4)c3=O)c3ccccc3n2)s1	-68.3*
CCOC(=O)c1ccc(NC(=S)Nc2ccccn2)cc1	-136.8*
O=c1nc(/C=C/c2ccc(-c3ccc(F)cc3)o2)cc(C(F)(F)F)[nH]1	-62.5*
Cc1ccc(NC(=O)/C=C/c2ccc([N+](=O)[O-])s2)c(C)c1	-93.0*
Cc1ccc2c(Cl)c(C(=O)Nc3cc(C)on3)sc2c1	-121.7*
Cc1ccc(NC(=O)c2sc3nc(C)cc(C)c3c2N)cc1	-75.4*
CC(=O)O[C@]1(C(C)=O)CC[C@H]2[C@@H]3C=CC4=CC(=O)C=C[C@]4(C)[C@H]3CC[C@@]21C	-83.0*
CCN(CC)c1ccc(NC(=S)NC(=O)c2cccs2)cc1	-156.1*
COc1cc(/C=C/[N+](=O)[O-])ccc1OC(=O)/C=C/c1ccc(F)cc1	-71.6*
CC(=O)c1cc(C#N)c(SCc2ccccc2C#N)nc1C	-97.1*
O=C(Nc1ccc(N2CCN(C(=O)c3ccccc3F)CC2)cc1)c1cncc(Br)c1	-73.7*
COc1cccc(/C=N/Nc2ccc(C(=O)O)cc2)c1O	112.7
Fc1cccc(NC(=S)NCc2ccccn2)c1	-93.5*
COc1ccc(Br)cc1CNC(=O)C1CCN(C(=O)N(C)C)CC1	77.6
O=C(Nc1ccc(OC(F)F)c(Cl)c1)c1ccccn1	-92.0*
SMILES	aSyn 5UTR act
O=C(NCc1ccncc1)C(=O)Nc1nc2ccccc2s1	-71.6*
COc1ccc(C(=O)C[n+]2ccc3ccccc3c2C)cc1	-143.8*
CCOC(=O)c1c(C)[nH]c(C(=O)OCc2ccccc2)c1C	-165.4*
O=C(CSc1nc2ncccc2[nH]1)c1ccc2c(c1)OCO2	-85.9*
CC(=O)N(C)c1ccc(NC(=O)/C=C/c2ccccc2Cl)cc1	-85.5*
Cn1c(-c2ccccc2)cnc1SCC(=O)N1CCCCC1	82.8

Bioassay records as filed in PubChem BioAssay.
